Rows were chosen to be rich in hits. Some 19% of all compounds tested hit in one or more screens of this group.
DT40 TDP1 no CPT = qHTS for Inhibitors of human tyrosyl-DNA phosphodiesterase 1 (TDP1): qHTS in cells in absence of CPT; AID 686978, 2013; Potency, µM (highest dose often 46.2 µM), without a hit: at the top dose activity change, negative = growth inhibition, usual class: inhibitors; 420,000 compounds, 15% hits; DT40 Tdp1-/- hTDP1 cells, no CPT, ATP luminescence, 48 h; note: potency is the fitted concentration of half-maximal effect; nearly all actives have a fitted effect of over 55% in size
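Readout: luminescence from CellTiter-Glo after 30 min in the dark at RT. Cells: DT40 Tdp1-/- with stable hTDP1, 400/well. Exposure: compounds alone, ≥48 hr, 37 °C.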
HT1080-NT tox = qHTS for induction of synthetic lethality in tumor cells producing 2HG: qHTS for the HT-1080-NT fibrosarcoma cell line. Potency, µM (highest dose often 46.1 µM), for the others: at the highest dose activity, negative = less viability, most hits filed as cytotoxic. HT-1080-NT fibrosarcoma viability, CellTiter-Glo ATP luminescence, 48 h. AID 686970, 2013. 360,000 compounds, 1.6% hits;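 note: NT is the 2HG producing partner of a matched IDH1 knockdown line; potency is the fitted concentration of half-maximal effect; 0% = DMSO-treated cells and -100% = media-only wells without cells; nearly all actives have a fitted effect of over 55% in size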
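Viability of the 2HG-overproducing fibrosarcoma line after 48 hours of compound exposure at 37 degrees C was determined by luminescence with CellTiter-Glo, and concentration-effect curves were then fitted and categorized.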
IL-1B inflam inh = qHTS for Inhibitors of Inflammasome Signaling: IL-1-beta AlphaLISA Primary Screen; THP-1 LPS/ATP IL-1B secretion, AlphaLISA, 16 h; active compounds read low; activity change, % at 57.5 µM; 360,000 compounds, 4.7% hits; AID 743279, 2014; in the data active = activity change below about -50%; inconclusive = mostly about -30% to -49%
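THP-1 cells pretreated 1 hr with compounds (up to 57.5 uM final), then stimulated with LPS (250 ng/mL final) plus ATP (1.25 mM final); secreted IL-1B measured by AlphaLISA after 16 hr, decreased signal indicating inhibition.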
DT40 TDP1 CPT = qHTS for Inhibitors of human tyrosyl-DNA phosphodiesterase 1 (TDP1): qHTS in cells in presence of CPT; chicken DT40 Tdp1-/-;hTDP1 cells + 20 nM CPT, ATP luminescence, 48 h; Potency, µM (titrated, usually from 46.2 µM), without a hit: top-dose activity change, negative = growth inhibition, actives largely listed as inhibitors; 420,000 compounds, 12% hits; AID 686979, 2013; note: potency is the fitted concentration of half-maximal effect; nearly all actives have a fitted effect of over 55% in size
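Chicken DT40 Tdp1-/- cells stably complemented with human TDP1 were seeded at 400 cells/well in medium containing 20 nM camptothecin, exposed to pin-transferred compounds, and grown at 37 °C for at least 48 hr. Viability was read as ATP luminescence.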
HT1080 IDH1KD tx = qHTS for induction of synthetic lethality in tumor cells producing 2HG: qHTS for the HT-1080-IDH1KD cell line; HT-1080 IDH1 knockdown viability, ATP luminescence, 48 h; Potency, µM (series often up to 46.1 µM), for inactives: at the top dose activity, negative = toxicity, hits mostly cytotoxic; 360,000 compounds, 2% hits;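 note: potency is the fitted concentration of half-maximal effect; 0% = DMSO wells and -100% = cell-free medium wells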
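In this qHTS, HT-1080 cells depleted of IDH1 are exposed for 48 h at 37 °C to compound titrations. Toxicity is scored from CellTiter-Glo luminescence, with DMSO as full viability and medium alone as none.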
* = called active by the depositor; ? = inconclusive; . = not tested or not shown; [ ] = another dose, or the depositor's remark. Unless noted, calls come from the whole dose curve; as a rule, active = well fitted curve in the direction sought with a large enough effect; inconclusive = small, poorly fitted or top-dose-only effect, or another doubt; inactive = no such curve, though single readings can be large; an effect the other way counts as inactive or inconclusive. Unless noted, % is set by controls: 0 for no effect and ±100 for the full control effect.

SMILES | DT40 TDP1 no CPT | HT1080-NT tox | IL-1B inflam inh | DT40 TDP1 CPT | HT1080 IDH1KD tx
CC1(C)CC2CC(C)(CN2C(=S)Nc2ccccc2F)C1 (centres undefined) | 13µM* | 0.0% | 27.3 | 20.6µM* | -0.1%
NC(=S)N/N=C/c1ccc(-c2ccc(Cl)c(Cl)c2)o1 | 13µM* | -17.0% | 20.8 | 23.1µM* | -11.9%
COc1ccc(C(=O)c2[nH]c(N)c(C(=O)NCCc3c[nH]c4ccccc34)c2-c2ccc(OC)c(OC)c2)cc1 | 8.2µM* | ? | ? | 16.4µM* | ?
O=C(O)CSc1nc2ccccc2n1-c1ccccc1 | 18.8% | 5.7% | -81.3* | 11.5% | -5.3%
Cc1cccc(-c2n[nH]nc2C2=CC(=O)CC(C)(C)C2)c1 | ? | 2.1% | -8.2 | -9.5% | -2.3%
C[C@@H](c1ccccc1)N1C[C@H]2CCCN2c2cc(Br)ccc2S1(=O)=O | ? | ? | 0.0 | 18.4µM* | ?
C[C@H]1COc2cc(N3CCC[C@H]3CO)ccc2S(=O)(=O)N1 | 0.0% | 5.6% | 0.0 | 5.1% | 1.2%
CCCCCC1(C(=O)OCC)CC(CSC(=N)N)OC1=O (centres undefined) | 16.4µM* | 1.5% | -22.6 | 20.6µM* | 1.8%
O=C(NN1C(=O)C2C3CCC(O3)C2C1=O)c1ccco1 (centres undefined) | 8.5% | 2.1% | 13.4 | 5.2% | 3.2%
C=CCn1c(CNc2ccccc2)nnc1SCC(=O)N/N=C/c1ccc(O)cc1O | ? | ? | 86.0 | 18.4µM* | ?
Fc1cccc(-n2cc(-c3ccccc3)c3c(=S)nc[nH]c32)c1 | 20.6µM* | -14.4% | 21.1 | ? | ?
CCc1ccc(NC(=O)C(C)Sc2nc(-c3ccco3)c(C#N)c(=O)[nH]2)cc1 (centres undefined) | -11.1% | -29.5% | 8.7 | -17.6% | -18.0%
Cc1ccc(C(=O)NNC(=O)CSc2nnc(-c3ccccc3)n2Cc2ccccc2)cc1 | ? | 14.4% | -9.2 | ? | 16.2%
COc1ccc2c(C)nc(Nc3nc(C)c(C)c(=O)[nH]3)nc2c1 | 2.91µM* | ? | -99.7* | 4.61µM* | ?
CCSC(=O)N1c2ccc(OC)cc2C=CC1C#N (centres undefined) | 0.0052µM* | 0.461µM* | -6.9 | 0.0082µM* | ?
NNC(=O)c1sc2cc(C(F)(F)F)cnc2c1-c1ccccn1 | -0.9% | -12.2% | 34.1 | 2.6% | 3.2%
COc1ccc(/C=C2\N=C(c3ccccc3Cl)NC2=O)cc1 | 0.82µM* | -22.9% | ? | 5.8µM* | 14.6µM*
COc1ccc(CCCC(=O)N/N=C/c2cccc(OC)c2O)cc1C | 1.64µM* | ? | 73.4 | 1.84µM* | ?
NS(=O)(=O)c1ccc(CCNC(=O)c2ccc3c(c2)N(Cc2ccccc2)CCS3)cc1 | -8.4% | 5.8% | 22.4 | 1.1% | 5.7%
CC1(C)CC2CC(C)(CN2C(=S)Nc2ccccc2)C1 (centres undefined) | ? | 3.8% | 2.4 | ? | 10.0%
CCc1ccccc1N=Cc1c(C)c(C#N)c2[nH]c3ccccc3n2c1=O | -0.4% | -1.9% | 0.0 | -8.2% | -10.5%
COc1cc(C(=O)OCC(=O)c2c(N)n(C)c(=O)n(C)c2=O)ccc1OCCC(C)C | -2.5% | 18.7% | 17.6 | -11.2% | 10.0%
COc1ccc(CNC(=O)c2ccc(Cn3c(=O)c4cccn4c4cccnc43)cc2)cc1OC | -16.1% | . | . | 4.0% | .
CC1=C/C(=C(\c2cc(C)c(O)c(Br)c2)c2ccccc2S(=O)(=O)O)C=C(Br)C1=O | ? | ? | -80.6* | ? | ?
O=C(NCCCc1ccccc1)[C@@H]1Cc2ccccc2CN1 | -10.8% | -9.0% | 25.4 | -19.3% | -8.0%
SMILES | DT40 TDP1 no CPT | HT1080-NT tox | IL-1B inflam inh | DT40 TDP1 CPT | HT1080 IDH1KD tx
CC(NC(=O)COC(=O)c1ccccc1F)C1CC2CCC1C2 (centres undefined) | -29.7% | -0.9% | -10.8 | -16.8% | 1.6%
O=C(CN1CCN(C(c2ccccc2)c2ccccc2)CC1)N1CCOCC1 | -5.0% | 2.9% | 16.1 | 9.2% | 12.3%
COc1ccc(-c2cc(C(F)(F)F)nc(-n3cncn3)n2)cc1 | -26.7% | 1.4% | -10.7 | -15.4% | -9.2%
Cc1ccc(-c2cc(C(=O)Nc3nn[nH]n3)c3ccccc3n2)cc1 | -21.3% | -3.0%[9.24 µM] | 7.6 | ? | -2.4%
Brc1cc(-c2ccccc2)nc(-c2ccccc2)n1 | -16.4% | ? | -84.3* | 5.1% | ?
CN(C)c1ccc(CN(C(=O)c2ccco2)C2CCS(=O)(=O)C2)cc1 (centres undefined) | -0.8% | 5.8% | -7.9 | -2.4% | 7.3%
CCNC(=O)N1c2ccc(OCC)cc2C(C)=CC1(C)C | 18.4µM* | 22.8% | -11.6 | ? | 15.6%
COc1ccc(C(=O)/C=C/Nc2c(C)n(C)n(-c3ccccc3)c2=O)cc1OC | 16.4µM* | ? | -11.1 | 23.1µM* | ?
COc1ccc(C)cc1NC(=O)N1CCC(CN2CCOCC2)CC1 | 16.8% | . | . | 1.3% | .
CC1(C)CC(=O)c2c(oc3c(Cl)cc(NS(=O)(=O)c4ccc(Br)cc4)cc23)C1 | -22.2% | . | . | 2.6% | .
O=[N+]([O-])c1ccc(S(=O)(=O)NCCS(=O)(=O)N2CCN(c3ccccc3)CC2)cc1 | 16.4µM* | -9.4% | 36.9 | ? | -4.2%
O=C(Nc1ccc(F)cc1F)c1cc2nc(-c3ccco3)cc(C(F)(F)Cl)n2n1 | -9.1% | . | . | -3.9% | .
CCCCCCc1cc2cc(/C(N)=N/NC(=O)c3ccncc3)c(=O)oc2cc1O | 11.6µM* | -11.9% | -8.5 | ? | -4.2%
CC1CCC/C(=N\NC(=S)Nc2ccccc2)C1 (centres undefined) | 10.3µM* | 4.3% | -25.5 | 8.2µM* | 18.5%
CC1CCCCN1S(=O)(=O)c1ccc(C(=O)N(CCCN(C)C)c2nc3ccc(Br)cc3s2)cc1 (centres undefined) | ? | 18.4µM* | -105.0* | 20.6µM* | ?
CCNC(=O)C1(C)CCCN(Cc2cccc3c(OC)cc(C(=O)OCC)cc23)C1 (centres undefined) | ? | 4.4% | -16.2 | ? | -0.6%
Cc1ccccc1NC(=S)NCCC(c1ccccc1)c1ccccc1 | ? | -18.5% | -61.5* | ? | ?
CC(=O)c1ccc(N2CCN(C(=O)c3ccc4ccccc4n3)CC2)cc1 | -0.3% | 9.8% | 23.5 | 4.8% | 6.6%
COc1ccc(CCNC(=O)c2ccc3c(c2)N(Cc2ccc(F)cc2)C(=O)c2ccccc2S3(=O)=O)cc1OC | 11.6µM* | . | . | ? | .
CCOCCCn1c(SCC(=O)Nc2oc(C)c3c(C)n[nH]c(=O)c23)nc2ccccc2c1=O | ? | -18.1% | -24.7 | 23.1µM* | -12.2%

Screening data (PubChem BioAssay)
